Common to all, as to test: DAPPL (digital affinity profiling via proximity ligation, sequencing); 10 mM Tris-HCl pH 7.5, 50 mM NaCl, 1 mM DTT, 4% glycerol, room temperature, 30 min; GST-TFs on glutathione beads, 16-mer random dsDNA library, 0.1% formaldehyde crosslink after washing; high values mean tight binding
Holding throughout (conditions): protein: recombinant; tags: N-terminal GST; dsDNA, one strand shown

For one assay, the target named is T1, ELK4 (Homo sapiens, UniProt P28324-2 1-405).
T1 sequence: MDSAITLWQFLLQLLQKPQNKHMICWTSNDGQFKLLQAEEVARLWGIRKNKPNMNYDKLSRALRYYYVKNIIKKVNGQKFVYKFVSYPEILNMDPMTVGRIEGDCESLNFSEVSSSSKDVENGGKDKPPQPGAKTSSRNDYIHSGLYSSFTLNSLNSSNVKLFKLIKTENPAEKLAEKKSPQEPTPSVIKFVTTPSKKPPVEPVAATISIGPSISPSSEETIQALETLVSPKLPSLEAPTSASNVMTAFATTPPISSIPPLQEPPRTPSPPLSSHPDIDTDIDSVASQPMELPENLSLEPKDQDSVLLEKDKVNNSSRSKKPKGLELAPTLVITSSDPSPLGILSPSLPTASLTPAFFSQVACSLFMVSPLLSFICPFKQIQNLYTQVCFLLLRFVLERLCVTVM
In short, it runs like this:
(§1)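 Each value of binding signal is a hexamer's read frequency for a factor divided by the same hexamer's frequency in the tag-only sample. Barcoded, bead-captured GST fusions of human transcription factors made in yeast were pooled with that sample and incubated with 200 nmole of a random double-stranded 16-mer DNA library in Tris/NaCl/DTT/glycerol buffer at room temperature for 30 min. Washing, 0.1% formaldehyde crosslinking, proximity ligation, PCR and Illumina NextSeq500 sequencing followed.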

A further assay deals with T2, ETV2 (Homo sapiens, UniProt O00321 1-342).
T2 sequence: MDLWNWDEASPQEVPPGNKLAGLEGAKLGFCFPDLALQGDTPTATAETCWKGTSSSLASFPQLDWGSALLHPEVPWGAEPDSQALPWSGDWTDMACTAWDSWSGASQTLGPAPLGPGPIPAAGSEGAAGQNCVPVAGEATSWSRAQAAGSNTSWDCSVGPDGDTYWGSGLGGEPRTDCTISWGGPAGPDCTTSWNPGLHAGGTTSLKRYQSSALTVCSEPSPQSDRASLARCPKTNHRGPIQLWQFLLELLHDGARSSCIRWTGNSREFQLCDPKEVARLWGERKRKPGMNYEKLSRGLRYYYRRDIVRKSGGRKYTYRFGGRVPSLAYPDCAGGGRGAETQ
In short, it runs like this: as §1

The target of another assay is CRX (Homo sapiens, UniProt O43186 1-299). Put shortly: as §1
Sequence of CRX (O43186 whole entry): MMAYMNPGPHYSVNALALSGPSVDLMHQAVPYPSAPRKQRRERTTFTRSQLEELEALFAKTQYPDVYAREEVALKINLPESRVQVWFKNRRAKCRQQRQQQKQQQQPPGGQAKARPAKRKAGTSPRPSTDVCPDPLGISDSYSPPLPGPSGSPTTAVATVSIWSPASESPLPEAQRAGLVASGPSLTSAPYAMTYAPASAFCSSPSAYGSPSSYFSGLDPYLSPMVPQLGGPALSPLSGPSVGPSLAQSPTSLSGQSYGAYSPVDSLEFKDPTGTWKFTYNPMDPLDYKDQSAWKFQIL
Another assay has as its target T3, ERF (Homo sapiens, UniProt P50548 1-548).
T3 sequence: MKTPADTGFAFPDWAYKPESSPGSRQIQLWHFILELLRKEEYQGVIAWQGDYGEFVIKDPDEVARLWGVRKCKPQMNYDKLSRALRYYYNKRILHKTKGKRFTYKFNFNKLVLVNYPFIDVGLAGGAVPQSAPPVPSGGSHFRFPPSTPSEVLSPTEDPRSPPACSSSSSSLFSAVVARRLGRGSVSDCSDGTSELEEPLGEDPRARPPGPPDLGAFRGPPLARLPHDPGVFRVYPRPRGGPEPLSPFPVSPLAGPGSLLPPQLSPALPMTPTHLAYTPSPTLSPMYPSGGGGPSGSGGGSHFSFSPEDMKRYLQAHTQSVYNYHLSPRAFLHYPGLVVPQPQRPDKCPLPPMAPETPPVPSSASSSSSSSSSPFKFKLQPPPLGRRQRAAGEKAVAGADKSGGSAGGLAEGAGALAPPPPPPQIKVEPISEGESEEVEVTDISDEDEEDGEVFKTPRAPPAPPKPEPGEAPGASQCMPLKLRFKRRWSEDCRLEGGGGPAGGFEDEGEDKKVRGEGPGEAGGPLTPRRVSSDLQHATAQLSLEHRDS
In short, it runs like this: as §1

The next assay deals with T4, ETV3L (Homo sapiens, UniProt Q6ZN32 1-361).
T4 sequence: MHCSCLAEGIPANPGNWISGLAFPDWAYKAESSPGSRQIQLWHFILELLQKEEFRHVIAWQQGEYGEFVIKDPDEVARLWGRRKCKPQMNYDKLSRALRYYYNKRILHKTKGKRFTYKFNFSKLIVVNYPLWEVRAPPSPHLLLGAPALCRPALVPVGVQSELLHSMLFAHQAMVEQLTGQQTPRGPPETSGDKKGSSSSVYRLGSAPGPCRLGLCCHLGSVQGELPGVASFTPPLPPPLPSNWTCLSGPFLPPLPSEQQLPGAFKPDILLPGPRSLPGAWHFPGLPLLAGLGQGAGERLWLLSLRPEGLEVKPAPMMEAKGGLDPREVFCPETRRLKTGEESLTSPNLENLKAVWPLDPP
Put shortly:
as §1

The target of a further assay is T5, ETS2 (Homo sapiens, UniProt P15036 1-469).
T5 sequence: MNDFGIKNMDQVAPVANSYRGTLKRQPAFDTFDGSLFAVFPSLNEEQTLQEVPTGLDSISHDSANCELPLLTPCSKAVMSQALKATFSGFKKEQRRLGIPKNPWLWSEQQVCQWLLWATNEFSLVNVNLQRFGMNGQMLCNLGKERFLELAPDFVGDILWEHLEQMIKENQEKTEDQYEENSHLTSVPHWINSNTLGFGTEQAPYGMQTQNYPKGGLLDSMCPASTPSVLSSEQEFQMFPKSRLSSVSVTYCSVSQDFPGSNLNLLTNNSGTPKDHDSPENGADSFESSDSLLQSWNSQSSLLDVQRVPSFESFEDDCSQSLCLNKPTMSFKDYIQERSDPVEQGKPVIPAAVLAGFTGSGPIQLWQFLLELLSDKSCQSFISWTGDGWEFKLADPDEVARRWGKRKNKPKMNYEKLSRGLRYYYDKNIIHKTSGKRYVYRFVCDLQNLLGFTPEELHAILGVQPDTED
In short, it runs like this: as §1

The target in the next assay is T6, SPDEF (Homo sapiens, UniProt O95238 1-335).
T6 sequence: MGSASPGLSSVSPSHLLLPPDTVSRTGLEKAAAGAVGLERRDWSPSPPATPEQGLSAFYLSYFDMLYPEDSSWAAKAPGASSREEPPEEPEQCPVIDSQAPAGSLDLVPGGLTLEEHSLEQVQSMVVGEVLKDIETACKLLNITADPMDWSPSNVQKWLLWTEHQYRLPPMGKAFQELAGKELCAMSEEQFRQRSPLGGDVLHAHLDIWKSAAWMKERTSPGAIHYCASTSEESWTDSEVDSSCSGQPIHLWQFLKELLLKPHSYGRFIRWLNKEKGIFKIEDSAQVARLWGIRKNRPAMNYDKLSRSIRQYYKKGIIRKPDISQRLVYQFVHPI
Put shortly:
as §1

For a further assay, the target named is T7, ETV7 (Homo sapiens, UniProt Q9Y603 1-341).
T7 sequence: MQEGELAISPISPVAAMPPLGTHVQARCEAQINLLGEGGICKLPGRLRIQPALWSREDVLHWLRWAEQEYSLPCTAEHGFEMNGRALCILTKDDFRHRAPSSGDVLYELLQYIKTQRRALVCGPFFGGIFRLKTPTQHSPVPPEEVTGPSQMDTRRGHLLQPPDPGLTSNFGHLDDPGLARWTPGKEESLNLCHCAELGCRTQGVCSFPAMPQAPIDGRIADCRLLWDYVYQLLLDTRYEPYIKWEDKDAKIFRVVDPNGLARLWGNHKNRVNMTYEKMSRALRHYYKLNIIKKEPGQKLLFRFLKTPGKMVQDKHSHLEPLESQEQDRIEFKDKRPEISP
Put shortly: as §1

Another assay concerns the target ETV6 (Homo sapiens, UniProt P41212 1-452). In short, it runs like this:
as §1

Sequence of ETV6 (P41212 whole entry): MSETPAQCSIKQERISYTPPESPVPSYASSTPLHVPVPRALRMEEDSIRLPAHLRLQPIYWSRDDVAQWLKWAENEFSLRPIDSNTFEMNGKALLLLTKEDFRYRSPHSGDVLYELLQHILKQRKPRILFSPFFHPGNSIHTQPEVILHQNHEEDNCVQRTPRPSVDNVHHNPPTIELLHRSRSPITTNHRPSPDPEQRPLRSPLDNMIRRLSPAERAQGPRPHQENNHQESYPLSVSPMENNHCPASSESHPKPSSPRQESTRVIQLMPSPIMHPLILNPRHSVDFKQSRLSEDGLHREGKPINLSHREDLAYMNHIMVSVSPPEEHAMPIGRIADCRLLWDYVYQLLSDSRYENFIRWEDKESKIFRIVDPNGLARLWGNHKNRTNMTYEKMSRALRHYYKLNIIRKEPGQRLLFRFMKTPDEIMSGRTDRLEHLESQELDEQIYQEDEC

Take GATTAA: the binding signal in the assay with ELK4 was 1.06 fold enrichment (6-mer frequency, TF over GST control); with ETV2 it was 1.11 fold enrichment (6-mer frequency, TF over GST control); with CRX, 4.96 fold enrichment (6-mer frequency, TF over GST control); in the assay with ERF, 1.04 fold enrichment (6-mer frequency, TF over GST control); with ETV3L it was 1.1 fold enrichment (6-mer frequency, TF over GST control); with ETS2, 1.01 fold enrichment (6-mer frequency, TF over GST control). Further, the binding signal is 1.08 fold enrichment (6-mer frequency, TF over GST control) in the assay with SPDEF; 1.01 fold enrichment (6-mer frequency, TF over GST control) with ETV7; 1.12 fold enrichment (6-mer frequency, TF over GST control) with ETV6.

(Values after paper PMC7862700, “An all-to-all approach to the identification of sequence-specific readers for epigenetic DNA modifications on cytosine”.)
